# Source: PubChem BioAssay (NCATS)
# Inconclusive results are not listed. Entries that show only a call come without a potency. Calls of active or inactive are those of the source. Unless noted, calls follow the shape of the dose curve; as a rule, active = well fitted curve in the direction sought with a large enough effect; inconclusive = small, poorly fitted or top-dose-only effect, or another doubt; inactive = no such curve, though single readings can be large; an effect the other way counts as inactive or inconclusive.
# Legend:
# [1] = qHTS Assay for Identification of Small Molecule Inducers of Hypoxia Response (AID 2120; active = well fitted curve in the direction sought with a large enough effect in the signal ratio, with a control signal flat, not every such curve was filed as active; the % refers to the signal ratio)
# Outline: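 ME-180 HRE-bla cells plated in Opti-MEM/0.5% dialyzed FBS, rested 4-5 h, then dosed with compound titrations by pin tool. After 17 h at 37 degrees C, CCF4 dye loaded 2.5 h at RT; 460/530 nm ratio gave %Activity and AC50.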
# [2] = target: Ferritin light chain (Equus caballus) (UniProt P02791); assay: qHTS Validation Assay for Identification of Novel General Anesthetics (AID 2323); also: series mostly up to about 77 µM
# Sequence of Ferritin light chain (Equus caballus) (P02791 2-175 limits assumed): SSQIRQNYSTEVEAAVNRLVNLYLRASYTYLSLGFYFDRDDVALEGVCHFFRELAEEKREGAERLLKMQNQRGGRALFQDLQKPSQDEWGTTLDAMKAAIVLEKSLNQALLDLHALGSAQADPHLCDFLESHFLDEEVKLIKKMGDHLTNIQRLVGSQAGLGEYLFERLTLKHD
# Outline: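 Apoferritin from horse spleen (10 uM) was mixed with 1-aminoanthracene at 50% saturation in PBS, then compounds were added. After 10 min at room temperature, fluorescence was read (ex 380 nm, em 535 nm) and normalized to free-probe and complex controls.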
# [3] = target: ATP-dependent DNA helicase Q1 (Homo sapiens) (UniProt P46063); assay: qHTS Validation Assay for Inhibitors of RecQ-Like Dna Helicase 1 (RECQ1) (AID 2353)
# Sequence of ATP-dependent DNA helicase Q1 (Homo sapiens) (P46063 whole entry, looked up): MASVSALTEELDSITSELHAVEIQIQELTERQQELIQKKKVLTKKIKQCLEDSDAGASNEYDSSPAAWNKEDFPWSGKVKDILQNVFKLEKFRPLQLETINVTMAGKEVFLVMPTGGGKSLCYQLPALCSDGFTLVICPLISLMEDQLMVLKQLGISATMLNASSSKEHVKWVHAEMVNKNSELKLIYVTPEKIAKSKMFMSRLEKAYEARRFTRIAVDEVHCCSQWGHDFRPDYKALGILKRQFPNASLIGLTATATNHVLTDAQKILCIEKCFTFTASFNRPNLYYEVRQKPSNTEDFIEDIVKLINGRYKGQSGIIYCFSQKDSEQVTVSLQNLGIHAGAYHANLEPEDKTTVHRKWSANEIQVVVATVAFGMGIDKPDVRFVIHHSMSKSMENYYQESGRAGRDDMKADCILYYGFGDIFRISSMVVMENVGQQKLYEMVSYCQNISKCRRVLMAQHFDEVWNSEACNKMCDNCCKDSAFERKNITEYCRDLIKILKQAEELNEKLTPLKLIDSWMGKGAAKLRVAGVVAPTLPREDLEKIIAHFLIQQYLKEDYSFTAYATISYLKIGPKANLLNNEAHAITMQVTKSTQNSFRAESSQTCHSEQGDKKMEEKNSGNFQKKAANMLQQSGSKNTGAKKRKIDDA
# Outline: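 50 nM RECQ1T1 preincubated 15 min with compound in Tris pH 8.0 buffer with MgCl2, DTT, Tween-20 and 2.5 ug/ml poly(dI-dC); started with 200 nM TAMRA/BHQ-2 forked duplex and 2 mM ATP. Unwinding read as fluorescence (525/598 nm), two reads 2 h apart.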
# [4] = target: RecQ-like DNA helicase BLM (Homo sapiens) (UniProt P54132); assay: qHTS Validation Assay for Inhibitors of Bloom's syndrome helicase (BLM) (AID 2364)
# Sequence of RecQ-like DNA helicase BLM (Homo sapiens) (P54132 whole entry, looked up): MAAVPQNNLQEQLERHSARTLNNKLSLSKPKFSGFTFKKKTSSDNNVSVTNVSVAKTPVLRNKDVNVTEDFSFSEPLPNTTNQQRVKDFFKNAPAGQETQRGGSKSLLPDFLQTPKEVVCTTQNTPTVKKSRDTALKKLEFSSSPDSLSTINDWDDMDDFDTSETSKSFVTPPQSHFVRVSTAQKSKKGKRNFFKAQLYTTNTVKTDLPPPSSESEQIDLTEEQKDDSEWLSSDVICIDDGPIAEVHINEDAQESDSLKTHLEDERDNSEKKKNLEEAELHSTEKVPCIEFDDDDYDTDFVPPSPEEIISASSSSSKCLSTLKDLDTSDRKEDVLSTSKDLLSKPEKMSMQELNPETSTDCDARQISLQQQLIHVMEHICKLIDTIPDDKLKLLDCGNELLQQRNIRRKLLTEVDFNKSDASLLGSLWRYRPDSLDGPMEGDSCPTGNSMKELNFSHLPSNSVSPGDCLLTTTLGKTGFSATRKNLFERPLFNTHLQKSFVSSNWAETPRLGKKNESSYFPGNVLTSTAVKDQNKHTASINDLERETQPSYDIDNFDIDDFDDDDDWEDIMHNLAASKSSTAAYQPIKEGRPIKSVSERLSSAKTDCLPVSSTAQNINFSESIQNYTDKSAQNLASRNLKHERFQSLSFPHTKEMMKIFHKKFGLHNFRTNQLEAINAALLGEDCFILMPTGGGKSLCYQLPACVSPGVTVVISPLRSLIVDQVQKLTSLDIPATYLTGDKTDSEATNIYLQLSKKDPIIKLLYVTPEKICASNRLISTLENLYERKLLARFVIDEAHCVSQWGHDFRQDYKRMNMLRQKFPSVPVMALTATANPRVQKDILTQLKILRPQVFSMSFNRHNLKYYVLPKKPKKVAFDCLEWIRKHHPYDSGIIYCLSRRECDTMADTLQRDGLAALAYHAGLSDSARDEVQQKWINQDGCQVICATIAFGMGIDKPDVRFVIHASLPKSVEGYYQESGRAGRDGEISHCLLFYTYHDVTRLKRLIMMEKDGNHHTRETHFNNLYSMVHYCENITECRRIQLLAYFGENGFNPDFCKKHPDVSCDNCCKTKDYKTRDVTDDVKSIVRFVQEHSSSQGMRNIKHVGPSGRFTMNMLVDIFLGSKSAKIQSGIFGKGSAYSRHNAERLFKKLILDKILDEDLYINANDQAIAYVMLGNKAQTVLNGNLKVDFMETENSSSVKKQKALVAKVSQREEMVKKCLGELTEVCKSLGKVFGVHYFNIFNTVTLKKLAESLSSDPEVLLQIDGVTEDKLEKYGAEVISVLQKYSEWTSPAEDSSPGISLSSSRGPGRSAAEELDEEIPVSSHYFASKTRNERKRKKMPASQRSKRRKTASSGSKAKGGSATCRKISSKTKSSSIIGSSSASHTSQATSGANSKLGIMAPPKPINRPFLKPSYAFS
# Outline: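 50 nM BLM preincubated 15 min at room temperature with compound in pH 8.0 Tris buffer containing 2.5 ug/ml poly(dI-dC); started with 200 nM TAMRA/BHQ-2 forked duplex and 2 mM ATP (final). Unwinding read as TAMRA fluorescence increase, two reads 2 h apart.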
# [5] = Cytometric Cell-Based qHTS for Inhibitors of the mTORC1 Signaling Pathway in MEF (Tsc2-/-, p53-/-) Cells (AID 2660);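 also: percent of cells above a phospho-rpS6 to PI ratio cutoff in each well; series mostly up to about 38 µM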
# Outline: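 Readout: Alexa-488 phospho-rpS6 (Ser235/236) intensity divided by PI intensity, thresholded against 7.5 nM rapamycin wells and reported as % positive cells. PI cell count served as the viability measure. Compound exposure was 24 hrs at 37 degree Celsius.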
# [6] = High Content Imaging Cell-Based qHTS for Inhibitors of the mTORC1 Signaling Pathway in MEF (Tsc2-/-, p53-/-) Cells (AID 2666);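 also: percent of cells scored positive for phospho-rpS6 Ser235/236 immunostaining by imaging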
# Outline: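 Phospho-rpS6 (Ser235/236) immunofluorescence, normalized and scored as % positive cells using rapamycin and DMSO controls, was read in empty-vector Tsc2-/-, p53-/- MEFs after 24 h compound exposure at 37 C; propidium iodide counted cells.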
# [7] = High Content Imaging Cell-Based qHTS for Inhibitors of the mTORC1 Signaling Pathway in MEF Cells (AID 2667);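 also: Tsc2-/- p53-/- MEFs stably re-expressing wild-type Tsc2 exposed 24 h; series mostly up to about 38 µM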
# Outline: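 WT MEFs (Tsc2-/-, p53-/- re-expressing Tsc2), in DMEM + 10% FBS, were treated with compound for 24 h at 37 C. Cells were then fixed and stained for phospho-rpS6 Ser235/236 with propidium iodide as cell count. Values are % positive cells, with thresholds set against rapamycin-treated cells.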
# [8] = Validation screen for inhibitors of Lassa infection (AID 463096; calls by dose curve; also: potency is read from the fitted curve at half-maximal effect)
# [9] = Validation screen for small molecules that induce DNA re-replication in MCF 10A normal breast cells (AID 463097); also: nearly all actives have a fitted effect of over 60% in size
# Outline: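 DNA re-replication was detected as a rise in nuclei with elevated Hoechst fluorescence after a 48 hr compound exposure of MCF 10A cells at 37 C.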
# [10] = target: Ubiquitin carboxyl-terminal hydrolase 2 (Homo sapiens) (UniProt O75604); assay: qHTS Validation Assay for Inhibitors of Ubiquitin-specific Protease USP2a Using CHOP2 as the Reporter (AID 463106)
# Sequence of Ubiquitin carboxyl-terminal hydrolase 2 (Homo sapiens) (O75604 whole entry, looked up): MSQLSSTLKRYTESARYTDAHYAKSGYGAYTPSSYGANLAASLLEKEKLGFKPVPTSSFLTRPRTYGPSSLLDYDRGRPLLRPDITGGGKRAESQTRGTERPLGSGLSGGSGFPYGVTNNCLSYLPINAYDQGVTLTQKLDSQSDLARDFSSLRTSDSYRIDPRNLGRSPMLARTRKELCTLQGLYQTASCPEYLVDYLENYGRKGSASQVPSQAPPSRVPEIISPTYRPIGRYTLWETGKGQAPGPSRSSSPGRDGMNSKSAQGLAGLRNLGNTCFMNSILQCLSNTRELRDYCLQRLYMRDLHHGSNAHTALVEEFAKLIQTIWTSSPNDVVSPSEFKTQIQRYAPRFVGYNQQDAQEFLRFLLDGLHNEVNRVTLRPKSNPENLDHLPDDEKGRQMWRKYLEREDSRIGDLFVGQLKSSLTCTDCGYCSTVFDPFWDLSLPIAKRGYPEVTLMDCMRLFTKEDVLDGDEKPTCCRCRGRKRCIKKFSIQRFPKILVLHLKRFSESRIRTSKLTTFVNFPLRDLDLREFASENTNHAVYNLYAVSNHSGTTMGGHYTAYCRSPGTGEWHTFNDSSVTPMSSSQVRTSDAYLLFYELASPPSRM
# Outline: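 USP2 core (10 nM final) was preincubated with compound 30 min at RT in pH 8.0 Tris/CaCl2/beta-ME/CHAPS buffer. Ub-CHOP2 and reporter substrate (25 nM final each) were then added, with fluorescence (Ex 485/Em 531) read after 60 min. Data were normalized to NEM full inhibition and fitted to concentration-response curves.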
# [11] = target: DNA polymerase III PolC-type (Bacillus subtilis (strain 168)) (UniProt P13267); assay: qHTS Validation Assay for the Inhibitors of DNA Replication in Gram-Positive Bacteria (AID 485295);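 also: reconstituted holoenzyme with PolC plus beta clamp SSB and primase; PicoGreen fluorescence of double-stranded DNA made on primed circular M13 template; series mostly up to about 57 µM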
# Sequence of DNA polymerase III PolC-type (Bacillus subtilis (strain 168)) (P13267 whole entry, looked up): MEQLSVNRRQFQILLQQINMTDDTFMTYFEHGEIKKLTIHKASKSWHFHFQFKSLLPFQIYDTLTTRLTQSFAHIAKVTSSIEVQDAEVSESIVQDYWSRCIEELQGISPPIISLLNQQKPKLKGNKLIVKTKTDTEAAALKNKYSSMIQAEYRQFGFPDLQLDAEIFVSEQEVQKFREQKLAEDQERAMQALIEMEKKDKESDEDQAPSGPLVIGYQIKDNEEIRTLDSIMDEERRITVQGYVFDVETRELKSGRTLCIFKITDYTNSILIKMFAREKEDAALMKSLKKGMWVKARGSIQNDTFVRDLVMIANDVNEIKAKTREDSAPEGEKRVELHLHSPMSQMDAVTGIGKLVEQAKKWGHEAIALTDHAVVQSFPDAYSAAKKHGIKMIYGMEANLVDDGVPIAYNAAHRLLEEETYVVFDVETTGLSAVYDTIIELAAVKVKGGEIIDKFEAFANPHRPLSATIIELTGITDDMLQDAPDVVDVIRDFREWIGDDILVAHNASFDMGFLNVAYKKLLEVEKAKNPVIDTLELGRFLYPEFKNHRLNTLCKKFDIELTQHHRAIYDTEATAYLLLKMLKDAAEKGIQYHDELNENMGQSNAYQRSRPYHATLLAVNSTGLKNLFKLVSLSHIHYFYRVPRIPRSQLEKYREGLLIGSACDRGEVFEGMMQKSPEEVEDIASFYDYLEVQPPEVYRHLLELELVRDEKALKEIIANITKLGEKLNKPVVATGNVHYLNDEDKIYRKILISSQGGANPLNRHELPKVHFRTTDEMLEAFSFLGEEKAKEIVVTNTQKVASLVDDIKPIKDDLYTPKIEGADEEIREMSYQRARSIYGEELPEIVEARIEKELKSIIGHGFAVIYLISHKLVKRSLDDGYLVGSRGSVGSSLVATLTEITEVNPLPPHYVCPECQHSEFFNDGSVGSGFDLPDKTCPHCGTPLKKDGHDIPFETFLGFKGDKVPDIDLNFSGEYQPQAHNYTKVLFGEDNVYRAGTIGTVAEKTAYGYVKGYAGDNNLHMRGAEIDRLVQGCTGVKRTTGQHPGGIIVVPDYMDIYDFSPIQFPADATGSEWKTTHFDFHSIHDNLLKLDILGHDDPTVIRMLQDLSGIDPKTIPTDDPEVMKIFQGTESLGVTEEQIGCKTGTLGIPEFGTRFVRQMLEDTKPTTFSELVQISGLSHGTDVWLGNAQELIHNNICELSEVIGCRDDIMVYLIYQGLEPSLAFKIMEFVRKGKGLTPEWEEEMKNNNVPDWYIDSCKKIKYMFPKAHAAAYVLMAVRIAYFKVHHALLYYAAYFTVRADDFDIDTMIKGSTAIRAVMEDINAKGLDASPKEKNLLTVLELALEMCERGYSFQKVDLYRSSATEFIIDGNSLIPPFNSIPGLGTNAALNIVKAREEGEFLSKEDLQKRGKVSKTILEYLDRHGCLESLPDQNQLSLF
# Outline: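 Primed replication of single-stranded M13Gori by a four-protein B. subtilis holoenzyme is measured at room temperature. Double-stranded product is quantified by PicoGreen fluorescence after an EDTA stop; inhibition is scaled between DMSO and EDTA controls.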
# [12] = target: Tumor susceptibility gene 101 protein (Homo sapiens) (UniProt Q99816); assay: qHTS Validation Assay for Iinhibitors of HIV-1 Budding by Blocking the Interaction of PTAP/TSG101 (AID 485342; calls by dose curve)
# Outline: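 Fluorescence anisotropy measured PTAP-Tsg101 interaction. Final concentrations were 10 uM protein domain and 50 nM labeled peptide, equilibrated 20 min at room temperature.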
# [13] = qHTS Validation Assay to Find Inhibitors of Chronic Active B-Cell Receptor Signaling (AID 485345; active = well fitted curve in the direction sought with a large enough effect in the main read-out, with a control signal flat, not every such curve was filed as active)
# Outline: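 TMD8 ABC-DLBCL cells stably carrying doxycycline-inducible IkappaBalpha–green luciferase fusion plus unfused red luciferase; compounds 46 uM to 3 nM, 4 h at 37C with doxycycline. Corrected green/red luminescence ratio normalized to 10 uM MG-132 and basal cell wells; curves fitted.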
# [14] = target: Beta-2 adrenergic receptor (Homo sapiens) (UniProt P07550); assay: qHTS validation assay of beta-arrestin-biased ligands of beta2-adrenergic receptor (AID 485366)
# Outline: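 Tango cells (recombinant beta2-AR with recombinant beta-arrestin; recruitment releases tTA driving luciferase) were treated with compounds titrated up to 46 microM for 18 hr at 37 degrees C. Luminescence gave %Activity, and concentration-response curves were curve-classified.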
# [15] = target: ATP-dependent 6-phosphofructokinase (Trypanosoma brucei brucei) (UniProt O15648); assay: qHTS Validation Assay to Find Inhibitors of T. brucei phosphofructokinase (AID 485368)
# Sequence of ATP-dependent 6-phosphofructokinase (Trypanosoma brucei brucei) (O15648 whole entry, looked up): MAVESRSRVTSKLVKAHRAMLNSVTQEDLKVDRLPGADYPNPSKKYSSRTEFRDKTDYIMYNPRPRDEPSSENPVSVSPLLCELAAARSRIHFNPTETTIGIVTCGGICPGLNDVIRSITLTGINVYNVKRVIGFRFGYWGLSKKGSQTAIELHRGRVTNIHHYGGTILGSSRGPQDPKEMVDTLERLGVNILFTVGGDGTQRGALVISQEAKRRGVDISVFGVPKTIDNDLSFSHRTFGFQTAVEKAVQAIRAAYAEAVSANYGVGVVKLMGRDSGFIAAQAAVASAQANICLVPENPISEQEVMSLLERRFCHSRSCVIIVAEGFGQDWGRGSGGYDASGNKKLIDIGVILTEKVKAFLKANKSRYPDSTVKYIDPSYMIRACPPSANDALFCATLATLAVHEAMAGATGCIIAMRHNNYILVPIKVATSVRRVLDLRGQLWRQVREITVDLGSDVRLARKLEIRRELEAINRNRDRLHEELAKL
# Outline: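 Compounds (up to 57 uM, titration series) were pinned into substrate buffer, then 1.25 nM PFK added; after 45 min at room temperature, ADP product was quantified by ADP-Glo luminescence and concentration-response curves fitted.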
# [16] = Quantitative high throughput screen for delayed death inhibitors of the malarial parasite plastid, 96 hour incubation (AID 488745); also: nearly all actives have a fitted effect of over 70% in size; also: potency is read from the fitted curve at half-maximal effect
# Outline: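 Infected erythrocytes were added to compound in Albumax-supplemented RPMI 1640 at 0.1% parasitemia and 2% hematocrit (final), incubated 96 h at 37 C under 5% CO2, then luciferase reagent was added and luminescence measured.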
# [17] = Quantitative high throughput screen for delayed death inhibitors of the malarial parasite plastid, 48 hour incubation (AID 488752); also: nearly all actives have a fitted effect of over 65% in size; also: potency is read from the fitted curve at half-maximal effect
# Outline: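 Readout is firefly luciferase luminescence from a reporter integrated into the parasite genome, with lower signal taken as inhibited growth. Infected red cells (0.1% parasitemia, 2% hematocrit final) are cultured with compound for one 48 h cycle at 37 C.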
# [18] = Cytometry Cell-Based qHTS for Inhibitors of the mTORC1 Signaling Pathway in MEF cells (AID 2668);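 also: Tsc2-/- p53-/- mouse embryonic fibroblasts stably re-expressing wild-type Tsc2; percent cells positive for phospho-rpS6 Ser235/236 relative to propidium iodide stain; series mostly up to about 38 µM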
# Outline: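 Pathway inhibition in WT Tsc2-rescued Tsc2-/-, p53-/- MEFs is measured as the Alexa-488 phospho-rpS6 to propidium iodide intensity ratio after 24 hrs of compound at 37 degree Celsius. PI-stained cell number gives viability.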
smiles,measurement,setting,value
O=C(O)C(Cl)(Cl)Cl,outcome,[1],inactive
CCCN(CCC)[C@H]1CCc2c(F)ccc(O)c2C1,outcome,[2],inactive
same,Potency,[3],inactive
same,Potency,[4],inactive
same,Potency,[5],inactive
same,Potency,[6],inactive
same,Potency,[7],inactive
same,Potency,[8],inactive
same,Potency,[9],inactive
same,Potency,[10],inactive
same,Potency,[11],inactive
same,outcome,[12],inactive
same,Potency,[13],inactive
same,outcome,[14],inactive
same,Potency,[15],inactive
same,Potency,[16],2.94 µM (active)
same,Potency,[17],2.94 µM (active)
O=C1CCO1,outcome,[1],inactive
NC(Cc1ccc(N(CCCl)CCCl)cc1)C(=O)O (stereo not drawn),outcome,[2],inactive
same,Potency,[3],inactive
same,Potency,[4],inactive
same,Potency,[5],inactive
same,Potency,[6],inactive
same,Potency,[7],inactive
same,Potency,[18],inactive
same,Potency,[8],8.91 µM (active)
same,Potency,[9],inactive
same,Potency,[10],inactive
same,Potency,[11],inactive
same,outcome,[14],inactive
same,Potency,[15],inactive
same,Potency,[16],14.7 µM (active)
same,Potency,[17],8.28 µM (active)
NC(=O)c1ccc(OCC(O)CN2CC=C(c3ccc(F)cc3)CC2)cc1 (stereo not drawn),outcome,[2],inactive
same,Potency,[3],inactive
same,Potency,[4],inactive
same,Potency,[5],inactive
same,Potency,[6],inactive
same,Potency,[7],inactive
same,Potency,[18],inactive
same,Potency,[8],inactive
same,Potency,[9],inactive
same,Potency,[10],inactive
same,Potency,[11],inactive
same,outcome,[12],inactive
same,Potency,[13],inactive
same,outcome,[14],inactive
same,Potency,[15],inactive
same,Potency,[16],inactive
same,Potency,[17],inactive
C[N+](C)(C)CCOC(=O)CBr,outcome,[2],inactive
same,Potency,[3],inactive
same,Potency,[4],inactive
same,Potency,[5],inactive
same,Potency,[6],inactive
same,Potency,[7],inactive
same,Potency,[18],inactive
same,Potency,[8],inactive
same,Potency,[9],inactive
same,Potency,[10],inactive
same,Potency,[11],inactive
same,Potency,[13],inactive
same,outcome,[14],inactive
same,Potency,[15],inactive
same,Potency,[16],inactive
same,Potency,[17],inactive
Clc1ccc(N2CC3CCC(C2)N3)nn1,outcome,[2],inactive
same,Potency,[3],inactive
same,Potency,[4],inactive
same,Potency,[5],inactive
same,Potency,[6],inactive
same,Potency,[7],inactive
same,Potency,[8],inactive
same,Potency,[9],inactive
same,Potency,[10],inactive
same,Potency,[11],inactive
same,outcome,[12],inactive
same,Potency,[13],inactive
same,outcome,[14],inactive
same,Potency,[15],inactive
same,Potency,[16],inactive
same,Potency,[17],inactive
c1ccc2cc(CC3=NCCN3)ccc2c1,outcome,[2],inactive
same,Potency,[3],inactive
same,Potency,[4],inactive
same,Potency,[5],inactive
same,Potency,[6],inactive
same,Potency,[7],inactive
same,Potency,[18],inactive
same,Potency,[8],inactive
same,Potency,[9],inactive
same,Potency,[10],inactive
same,Potency,[11],inactive
same,outcome,[12],inactive
same,Potency,[13],inactive
same,outcome,[14],inactive
same,Potency,[15],inactive
same,Potency,[17],inactive
ClC(Cl)(Cl)Cl,outcome,[1],inactive
ClC=C(Cl)Cl,outcome,[1],inactive
O=C/C=C/c1ccccc1,outcome,[1],inactive
C[C@H](N)CN1CCc2ccc(Br)cc21,outcome,[2],inactive
same,Potency,[3],inactive
same,Potency,[4],inactive
same,Potency,[5],inactive
same,Potency,[6],inactive
same,Potency,[7],inactive
same,Potency,[18],inactive
same,Potency,[9],inactive
same,Potency,[10],inactive
same,Potency,[11],inactive
same,outcome,[12],inactive
same,outcome,[14],inactive
same,Potency,[16],inactive
same,Potency,[17],inactive
ClCC1CO1 (stereo not drawn),outcome,[1],inactive
CCOC(=O)c1ccccc1C(=O)OCC,outcome,[1],inactive
CC(C)CCON=O,outcome,[1],inactive
